# Reference: the supplement of paper PMC12282887
# ± gives the standard deviation of the averaged measurements.
# System: E. coli BW25113 marRABp lux reporter
# Test: promoter activity interaction Z-score (Lux/OD deviation from empty-vector control); higher = stronger promoter induction by the compound
# Experimental: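 E. coli BW25113 (wild type or ΔmarA/ΔsoxS/Δrob) carrying pTU175 luxCDABE promoter reporters was grown in LB in 384-well plates at 37°C with each of 94 compounds at 4 two-fold concentrations, in biological duplicates. Luminescence and OD600 were read every 30 min for 12 h and integrated as AUC over 8 h (0-8 h WT, 1-9 h mutants). Lux AUC was divided by OD AUC; the interaction score is the residual of a Huber robust fit of each promoter against the empty-vector control, then Z-transformed per promoter.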
# [1] = 19 µg/ml, genetic background: wild type
# [2] = 19 µg/ml, genetic background: ΔmarA
# [3] = 19 µg/ml, genetic background: Δrob
# [4] = 19 µg/ml, genetic background: ΔsoxS
Compound,"promoter activity interaction Z-score (2.4 µg/ml, genetic background: wild type)","promoter activity interaction Z-score (2.4 µg/ml, genetic background: ΔmarA)","promoter activity interaction Z-score (2.4 µg/ml, genetic background: Δrob)","promoter activity interaction Z-score (2.4 µg/ml, genetic background: ΔsoxS)","promoter activity interaction Z-score (4.8 µg/ml, genetic background: wild type)","promoter activity interaction Z-score (4.8 µg/ml, genetic background: ΔmarA)","promoter activity interaction Z-score (4.8 µg/ml, genetic background: Δrob)","promoter activity interaction Z-score (4.8 µg/ml, genetic background: ΔsoxS)","promoter activity interaction Z-score (9.5 µg/ml, genetic background: wild type)","promoter activity interaction Z-score (9.5 µg/ml, genetic background: ΔmarA)","promoter activity interaction Z-score (9.5 µg/ml, genetic background: Δrob)","promoter activity interaction Z-score (9.5 µg/ml, genetic background: ΔsoxS)",promoter activity interaction Z-score [1],promoter activity interaction Z-score [2],promoter activity interaction Z-score [3],promoter activity interaction Z-score [4],"promoter activity interaction Z-score (38 µg/ml, genetic background: wild type)","promoter activity interaction Z-score (38 µg/ml, genetic background: ΔmarA)","promoter activity interaction Z-score (38 µg/ml, genetic background: Δrob)","promoter activity interaction Z-score (38 µg/ml, genetic background: ΔsoxS)","promoter activity interaction Z-score (76.1 µg/ml, genetic background: wild type)","promoter activity interaction Z-score (76.1 µg/ml, genetic background: ΔmarA)","promoter activity interaction Z-score (76.1 µg/ml, genetic background: Δrob)","promoter activity interaction Z-score (76.1 µg/ml, genetic background: ΔsoxS)","promoter activity interaction Z-score (152.1 µg/ml, genetic background: wild type)","promoter activity interaction Z-score (152.1 µg/ml, genetic background: ΔmarA)","promoter activity interaction Z-score (152.1 µg/ml, genetic background: Δrob)","promoter activity interaction Z-score (152.1 µg/ml, genetic background: ΔsoxS)"
CO[C@@H]1[C@@H](OC(N)=O)[C@@H](O)[C@H](Oc2ccc3c(O)c(NC(=O)c4ccc(O)c(CC=C(C)C)c4)c(=O)oc3c2C)OC1(C)C [Novobiocin],-0.221 ± 0.081,-0.11 ± 0.13,0.0782 ± 0.013,-0.0478 ± 0.0032,0.022 ± 0.23,0.415 ± 0.36,-0.164 ± 0.31,-0.107 ± 0.12,-0.297 ± 0.13,0.318 ± 0.33,-0.282 ± 0.11,-0.114 ± 0.18,1.2 ± 0.98,5.2 ± 2.7,0.0504 ± 0.67,1.48 ± 0.89,,,,,,,,,,,,
COc1cc(C=O)ccc1O [Vanillin],,,,,,,,,,,,,-0.156 ± 0.018,-0.451 ± 0.34,0.0366 ± 0.23,-0.21 ± 0.21,0.304 ± 0.065,0.0122 ± 0.2,0.119 ± 0.4,-0.0492 ± 0.056,0.913 ± 0.07,0.599 ± 0.31,0.595 ± 0.066,0.224 ± 0.12,1.28 ± 0.41,1.702 ± 0.0098,1.077 ± 0.0082,0.812 ± 0.084
